Measurements as given in the supplement of paper PMC6522484.
Counter-ions that a name gives are not always drawn. ± gives the standard deviation of the averaged measurements.

Experiments:
DLD1 [1] = assay: cell viability (CellTiter-Glo) relative to plate median (fraction of plate median); higher = more viable cells; conditions: 10 µM, treatment time 24 h
Outline: (§1)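 Kinase inhibitor library compounds were added at a final 10 µM for 24 h to colorectal cancer cells in 384-well plates, 24 h after seeding. The cells stably expressed lentiviral TCF/Wnt firefly luciferase reporters. Firefly luciferase and CellTiterGlo luminescence came from parallel plates, and each well was normalised to its plate median (webcellHTS2, additive, untransformed), averaged over two independent replicates.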

HCT116 [2] = assay: as above; conditions: 10 µM; treatment time 24 h; reporter: TCF4/Wnt
Outline: as §1

SW480 [3] = assay: as above; conditions: 10 µM; treatment time 24 h; reporter: 7TFP
Outline: as §1

DLD1 [4] = assay: TCF/Wnt firefly luciferase reporter signal relative to plate median (fraction of plate median); higher = higher Wnt reporter signal; conditions: 10 µM, treatment time 24 h
Outline: as §1

HCT116 [5] = assay: as above; conditions: 10 µM; treatment time 24 h; reporter: TCF4/Wnt
Outline: as §1

SW480 [6] = assay: as above; conditions: 10 µM; treatment time 24 h; reporter: 7TFP
Outline: as §1

Compound | cell viability (DLD1 [1]; reporter: 7TFP) | cell viability (DLD1 [1]; reporter: TCF4/Wnt) | cell viability (HCT116 [2]) | cell viability (SW480 [3]) | TCF/Wnt firefly luciferase reporter signal (DLD1 [4]; reporter: 7TFP) | TCF/Wnt firefly luciferase reporter signal (DLD1 [4]; reporter: TCF4/Wnt) | TCF/Wnt firefly luciferase reporter signal (HCT116 [5]) | TCF/Wnt firefly luciferase reporter signal (SW480 [6])
O=C1Nc2ccccc2/C1=C1/Nc2ccccc2C1=O [Indirubin] | 0.941 ± 0.044 | 0.819 ± 0.025 | 1.09 ± 0.13 | 0.862 ± 0.034 | 1.44 ± 0.057 | 1.2 ± 0.31 | 0.935 ± 0.054 | 1.08 ± 0.042
Cc1nc(NC(=O)N2CCC[C@H]2C(N)=O)sc1-c1ccnc(C(C)(C)C(F)(F)F)c1 | 0.977 ± 0.047 | 0.996 ± 0.034 | 0.938 ± 0.1 | 1.09 ± 0.028 | 0.558 ± 0.062 | 0.711 ± 0.13 | 0.985 ± 0.13 | 0.791 ± 0.024
C=CC(=O)Nc1cccc(Sc2nc(Nc3ccc(N4CCN(C)CC4)cc3)ncc2Cl)c1 | 1.1 ± 0.035 | 1.02 ± 0.15 | 1.02 | 1.195 ± 0.0071 | 1.79 ± 0.25 | 1.15 ± 0.22 | 1.64 ± 0.67 | 1.32 ± 0.58
CCCCOc1c(C(=O)c2c(F)cc(C)cc2F)c[nH]c2nncc1-2 | 1.075 ± 0.0071 | 1.02 | 1.13 ± 0.085 | 0.862 ± 0.067 | 0.489 ± 0.005 | 0.617 ± 0.071 | 0.879 ± 0.098 | 0.391 ± 0.12
CO[C@H]1C[C@@H]2CC[C@@H](C)[C@@](O)(O2)C(=O)C(=O)N2CCCC[C@H]2C(=O)O[C@H]([C@H](C)C[C@@H]2CC[C@@H](OP(C)(C)=O)[C@H](OC)C2)CC(=O)[C@H](C)/C=C(\C)[C@@H](O)[C@@H](OC)C(=O)[C@H](C)C[C@H](C)/C=C/C=C/C=C/1C [Deforolimus (Ridaforolimus)] | 0.979 ± 0.086 | 1.08 ± 0.092 | 0.979 ± 0.044 | 1.27 ± 0.021 | 0.844 ± 0.022 | 1.02 ± 0.24 | 0.799 ± 0.43 | 1.11 ± 0.39
O=C(Nc1c[nH]nc1-c1nc2ccc(CN3CCOCC3)cc2[nH]1)NC1CC1 | 0.842 ± 0.038 | 0.817 ± 0.022 | 0.566 ± 0.1 | 1.02 ± 0.14 | 0.865 ± 0.018 | 1.575 ± 0.0071 | 0.189 ± 0.0099 | 0.84 ± 0.052
COc1ccc(-c2ccc3c(N4CCOC[C@@H]4C)nc(N4CCOC[C@@H]4C)nc3n2)cc1CO | 0.94 ± 0.14 | 0.921 ± 0.033 | 0.823 ± 0.12 | 1.17 ± 0.099 | 0.34 ± 0.042 | 0.4795 ± 0.0021 | 0.567 ± 0.08 | 0.829 ± 0.035
OCCn1cc(-c2ccc3c(c2)CC/C3=N\O)c(-c2ccncc2)n1 | 1.05 ± 0.15 | 0.992 ± 0.11 | 0.979 ± 0.059 | 1.145 ± 0.0071 | 1.5 ± 0.53 | 1.45 ± 0.085 | 1.62 ± 0.45 | 1.7 ± 0.092
CC(C)(C)c1cc(NC(=O)Nc2ccc(-c3cn4c(n3)sc3cc(OCCN5CCOCC5)ccc34)cc2)no1 [Quizartinib (AC220)] | 0.994 ± 0.19 | 0.989 ± 0.086 | 1.15 ± 0.11 | 1.095 ± 0.0071 | 0.789 ± 0.4 | 1.04 ± 0.014 | 1.22 ± 0.18 | 1.26 ± 0.021
N=C(N)NC(=N)NCCc1ccccc1 [Phenformin hydrochloride] | 1.185 ± 0.0071 | 1.06 ± 0.057 | 1.21 ± 0.18 | 0.923 ± 0.086 | 1.26 ± 0.12 | 1.21 ± 0.27 | 1.3 ± 0.51 | 1.17 ± 0.21
COc1ccc2c(OCc3nnc4ccc(-c5ccccc5)nn34)ccnc2c1 | 1.17 ± 0.05 | 1.06 ± 0.093 | 1.11 ± 0.05 | 0.909 ± 0.028 | 1.29 ± 0.028 | 1.27 ± 0.028 | 1.26 ± 0.035 | 1.16 ± 0.15
Cc1cccc(-c2[nH]c(C(C)(C)C)nc2-c2ccc3nccnc3c2)n1 | 1.14 ± 0.064 | 1.06 ± 0.14 | 1.17 ± 0.028 | 0.853 ± 0.043 | 1.1 ± 0.042 | 1.03 ± 0.12 | 1.03 ± 0.14 | 0.854 ± 0.17
COc1cc(Nc2ncc(F)c(Nc3ccc4c(n3)N(COP(=O)(O)O)C(=O)C(C)(C)O4)n2)cc(OC)c1OC | 0.895 ± 0.046 | 0.896 ± 0.073 | 0.8 ± 0.055 | 0.919 ± 0.028 | 0.86 ± 0.098 | 0.919 ± 0.089 | 2.02 ± 1.6 | 0.588 ± 0.28
Cc1cnc(NC(=O)Nc2cc(Br)c(C)cc2OC[C@@H]2CNCCO2)cn1 | 0.833 ± 0.16 | 0.983 ± 0.096 | 0.805 ± 0.16 | 1.02 ± 0.089 | 1.06 ± 0.057 | 1.12 ± 0.028 | 0.894 ± 0.35 | 0.938 ± 0.012
Cn1cc(-c2ccc3ncc(Cc4ccc5ncccc5c4)n3n2)cn1 | 1.045 ± 0.0071 | 1.06 ± 0.094 | 1.15 ± 0.028 | 0.911 ± 0.032 | 0.931 ± 0.021 | 0.769 ± 0.21 | 0.991 ± 0.61 | 0.587 ± 0.28
COCC(=O)NC/C=C/c1ccc2ncnc(Nc3ccc(Oc4ccc(C)nc4)c(C)c3)c2c1 | 0.964 ± 0.14 | 1.035 ± 0.0071 | 1.06 ± 0.014 | 0.952 ± 0.059 | 1.18 ± 0.064 | 1.19 ± 0.17 | 0.786 ± 0.27 | 0.927 ± 0.43
Cc1nc(N)sc1-c1ccnc(Nc2ccc(N3CCOCC3)cc2)n1 | 1.09 ± 0.14 | 1.09 ± 0.085 | 1.07 ± 0.064 | 1.06 ± 0.028 | 1.24 ± 0.23 | 1.23 ± 0.36 | 1.72 ± 0.2 | 0.774 ± 0.36
C=CC(=O)Nc1cccc(Oc2nc(Nc3ccc(N4CCN(C)CC4)cc3)ncc2Cl)c1 | 0.968 ± 0.045 | 1.045 ± 0.0071 | 0.894 ± 0.16 | 1.07 ± 0.085 | 0.79 ± 0.067 | 0.969 ± 0.12 | 1.18 ± 0.42 | 0.834 ± 0.39
Cc1csc(-c2nnc(Nc3ccc(Oc4ncccc4-c4ccnc(N)n4)cc3)c3ccccc23)c1 | 0.943 ± 0.042 | 1.03 ± 0.035 | 1.16 ± 0.071 | 1.03 ± 0.059 | 1.08 ± 0.11 | 0.866 ± 0.13 | 1.75 ± 0.14 | 0.983 ± 0.067
O=C1NC(=O)/C(=C\c2ccc3nccnc3c2)S1 | 1 ± 0.038 | 1.04 ± 0.063 | 1.04 ± 0.042 | 0.854 ± 0.055 | 1.38 ± 0.05 | 1.48 ± 0.021 | 1.96 ± 0.18 | 1.3 ± 0.33
